From PubChem BioAssay
Only some compounds are listed: those with a hit (about 21% of all), similar ones and a draw of the others.
D3 ag: qHTS of D3 Dopamine Receptor Agonist: qHTS. D(3) dopamine receptor (Homo sapiens), P35462. D3R DiscoveRx beta-arrestin cells, luminescence, 90 min. max activation, %. 410,000 compounds, 0.58% hits. AID 652048, 2013; in the data active = max activation above about 30%; also: 0% is about no effect
Target sequence (P35462 whole entry, looked up): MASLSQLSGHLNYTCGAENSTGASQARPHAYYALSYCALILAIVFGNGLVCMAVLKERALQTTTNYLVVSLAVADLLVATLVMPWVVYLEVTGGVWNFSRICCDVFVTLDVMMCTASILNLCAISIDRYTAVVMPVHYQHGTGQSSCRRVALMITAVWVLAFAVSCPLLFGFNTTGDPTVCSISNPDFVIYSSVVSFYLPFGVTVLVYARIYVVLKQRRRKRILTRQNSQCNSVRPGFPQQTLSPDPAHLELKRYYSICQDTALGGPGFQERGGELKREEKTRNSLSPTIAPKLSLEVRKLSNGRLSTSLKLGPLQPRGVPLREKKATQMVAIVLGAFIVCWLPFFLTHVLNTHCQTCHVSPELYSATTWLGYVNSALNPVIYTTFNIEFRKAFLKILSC
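Agonist-mode cell screen: cells plated at 1500/well and incubated overnight at 37 °C, then exposed to library compounds for 90 min at 37 °C. Detection reagent was added for 30–60 min at room temperature, and luminescence was read.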
D3 antag: qHTS of D3 Dopamine Receptor Antagonist: qHTS | D(3) dopamine receptor (Homo sapiens), P35462 | D3R cells, DiscoveRx beta-arrestin luminescence, antagonist mode; stronger effect = lower value | max response, negative = inhibition, % | 360,000 compounds, 2.5% hits; in the data active = max response below about -50%; inconclusive = no clear call, values can overlap the other calls; also: % is scaled to controls: 0 for no effect and ±100 for the full control effect
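Cells expressing the human receptor were seeded at 1500 cells/well, incubated overnight at 37 degrees C in 5% CO2, then exposed to library compounds with dopamine controls for 90 minutes at 37 degrees C before luminescent detection.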
TDP1 cell CPT: qHTS for Inhibitors of human tyrosyl-DNA phosphodiesterase 1 (TDP1): qHTS in cells in presence of CPT; chicken DT40 Tdp1-/-;hTDP1 cells + 20 nM CPT, ATP luminescence, 48 h; Potency, µM (doses to about 46.2 µM), for the others: at the top dose activity change, negative = growth inhibition, usual class: inhibitors; 420,000 compounds, 12% hits; also: potency is read from the fitted curve at half-maximal effect; % is scaled to controls: 0 for no effect and ±100 for the full control effect; nearly all actives have a fitted effect of over 55% in size
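Chicken DT40 Tdp1-/- cells stably complemented with human TDP1 were seeded at 400 cells/well in medium containing 20 nM camptothecin, exposed to pin-transferred compounds, and grown at 37 °C for at least 48 hr. Viability was read as ATP luminescence.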
IL-1B inflam inh: qHTS for Inhibitors of Inflammasome Signaling: IL-1-beta AlphaLISA Primary Screen; THP-1 LPS/ATP IL-1B secretion, AlphaLISA, 16 h; stronger effect = lower value; activity change, % at 57.5 µM; 360,000 compounds, 4.7% hits; in the data active = activity change below about -50%; inconclusive = mostly about -30% to -49%; also: % is scaled to controls: 0 for no effect and ±100 for the full control effect
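THP-1 cells pretreated 1 hr with compounds (up to 57.5 uM final), then stimulated with LPS (250 ng/mL final) plus ATP (1.25 mM final); secreted IL-1B measured by AlphaLISA after 16 hr, decreased signal indicating inhibition.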
ClpP mod: qHTS Assay for Activators of ClpP; purified B. subtilis ClpP, FRET peptide cleavage, 20 min; Potency, µM (titrated, usually from 57.5 µM), for inactives: top-dose activity change, negative = active; 340,000 compounds, 1.9% hits; AID 651965, 2013; active = well fitted falling curve with a large enough effect; inconclusive = small, poorly fitted or top-dose-only effect; inactive = no such curve, though single readings can be large or run the other way; also: potency is read from the fitted curve at half-maximal effect; the source files actives as falling curves though it sought activators and does not explain the sign; nearly all actives have a fitted effect of over 65% in size
Target sequence (P80244 whole entry, looked up): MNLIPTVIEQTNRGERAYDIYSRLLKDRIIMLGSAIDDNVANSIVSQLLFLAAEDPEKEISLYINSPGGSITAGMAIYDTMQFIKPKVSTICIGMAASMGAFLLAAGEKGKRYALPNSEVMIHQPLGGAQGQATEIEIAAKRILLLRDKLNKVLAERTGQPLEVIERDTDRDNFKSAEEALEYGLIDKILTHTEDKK
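Buffer: 100 mM Tris/HCl pH8, 100 mM KCl, 0.05% low protease BSA, 2.5% glycerol, 0.01% Tween-20. ClpP 10 microg/mL final; 20 min RT; delta FRET normalized to ADEP and DMSO controls.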
DT40 TDP1 no CPT: qHTS for Inhibitors of human tyrosyl-DNA phosphodiesterase 1 (TDP1): qHTS in cells in absence of CPT. AID 686978, 2013. Potency, µM (titrated, usually from 46.2 µM), for the others: top-dose activity change, negative = growth inhibition, actives largely listed as inhibitors. 420,000 compounds, 15% hits. DT40 Tdp1-/- hTDP1 cells, no CPT, ATP luminescence, 48 h; also: potency is read from the fitted curve at half-maximal effect; % is scaled to controls: 0 for no effect and ±100 for the full control effect; nearly all actives have a fitted effect of over 55% in size
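No-CPT arm: Tdp1-/-;hTDP1 DT40 cells (400/well) plus compounds, incubated ≥48 hr at 37 °C. Readout CellTiter-Glo luminescence.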
Starred values were filed as active, the others as inactive; ? = inconclusive; nt = no result given; [ ] = another dose, or the depositor's remark. Unless noted, calls follow the shape of the dose curve; as a rule, active = well fitted inhibition curve with a large enough effect; inconclusive = small, poorly fitted or top-dose-only effect; inactive = flat fitted curve, though single readings scatter.

SMILES	D3 ag	D3 antag	TDP1 cell CPT	IL-1B inflam inh	ClpP mod	DT40 TDP1 no CPT
CCOC(=O)c1c(NC(=O)c2ccco2)sc2c1CCCCC2	-19.1	-14.0	29.1µM*	3.6	35.5µM*	29.1µM*
CCC(C)NS(=O)(=O)c1ccc(S(=O)(=O)N2CC=C(c3ccc(F)cc3)CC2)cc1 (stereo not drawn)	3.7	8.0	16.4µM*	-25.6	3.0%	18.4µM*
COc1ccc(C2=NN(C(=O)c3cccs3)C(c3ccccc3OC)C2)cc1OC (stereo not drawn)	0.9	3.1	?	-84.1*	?	?
CC(=O)OC1CC[C@]2(C)C(=CCC3C4CCC(C(C)CCCC(C)C)[C@]4(C)CCC32)C1 (stereo partly drawn)	nt	nt	-6.2%	nt	nt	21.4%
Cc1cccc(-c2nc(CN3CCCC(C(=O)NC4CCCCC4)C3)c(C)o2)c1 (stereo not drawn)	-24.1	-10.6	20.6µM*	-5.8	0.2%	20.6µM*
Oc1ccccc1-c1nc(NCc2ccccc2)c2ccccc2n1	-3.2	31.4	6.6%	-10.3	nt	?
O=C(NC1(O)C(=O)c2ccccc2C1=O)c1c(Cl)cccc1Cl	-13.6	-15.3	?	6.9	nt	25.9µM*
COc1ccc(C2=NS(=O)(=O)N(C)C(C(=O)Nc3ccc(C)cc3)=C2)cc1	-10.1	?	?	-23.8	-2.3%	20.6µM*
CCCCC(c1nnnn1C(C)C)N1CCN(C(=O)c2ccco2)CC1 (stereo not drawn)	-23.5	-4.7	0.3%	7.1	-1.0%	-0.2%
C[C@H](NC(=O)c1nc[nH]c1C(=O)N[C@@H](C)C(=O)OC(C)(C)C)C(=O)OCc1ccccc1	9.3	-23.4	-13.1%	26.7	0.8%	-15.9%
O=C(Cc1ccc([N+](=O)[O-])cc1)N/N=C/c1cccs1	-4.1	-4.3	-8.5%	-19.9	-1.3%	14.3%
CCn1cc(C(=O)N2CCN(c3ccc(F)cc3)CC2)c(=O)c2cc(S(=O)(=O)N3CCOCC3)ccc21	-11.1	nt	-2.9%	nt	0.1%	1.9%
Cc1ccc(C2=NC(C(F)(F)F)(C(F)(F)F)c3c(n(-c4ccc(F)cc4)c(=O)[nH]c3=O)N2)cc1	6.3	21.7	23.1µM*	36.1	1.5%	23.1µM*
CCOC(=O)Cn1c(=O)n(-c2cccc(Cl)c2)c2nc(-c3ccccc3Cl)nc(C(N)=O)c21	-6.1	nt	nt	nt	-19.9%	nt
CN(C)c1cccc(CNC(=O)c2csc([C@H]3C[C@H](O)[C@@H](CO)O3)n2)c1	-3.2	-11.9	-1.2%	-6.5	0.1%	5.4%
COc1ccccc1N1CCN(c2nc3ccccc3n3cnnc23)CC1	2.4	nt	?	nt	0.1%	20.6µM*
COc1cc(NC(=O)Nc2cccc([N+](=O)[O-])c2)cc(OC)c1	-1.0	0.7	?	-9.0	nt	?
COC(=O)c1ccc(-c2csc(NC(=O)C3=COCCO3)n2)cc1	2.6	-1.5	-14.5%	-13.6	401.4%	-13.1%
O=C(c1cccc(F)c1)N1CCN(c2cc(N3CCCCC3)c(F)cc2[N+](=O)[O-])CC1	-10.4	-18.7	18.4µM*	-74.4*	0.5%	18.4µM*
O=C(c1ccc2nc3ccccc3c(=O)n2c1)N1CCN(Cc2ccc3c(c2)OCO3)CC1	14.2	18.8	29.1µM*	?	20µM*	?
CCOC(=O)c1scc(-c2ccc(C)cc2)c1S(=O)(=O)Nc1ccc(F)c(F)c1	-7.9	nt	-13.4%	nt	1.0%	?
NC(CO)c1csc(NC(=O)Nc2ccccc2Cc2ccccc2)n1 (stereo not drawn)	2.2	12.5	?	-13.3	-0.1%	?
CSCCC(NC(=O)c1ccccc1Br)C(=O)NNC(=O)c1cc(C)oc1C (stereo not drawn)	-1.7	11.8	-17.5%	10.9	0.0%	-4.2%
CC[C@]12c3[nH]c4ccccc4c3CCN1C(=O)C(CC(=O)NCCC1=CCCCC1)C[C@@H]2C(=O)N1CCN(C(=O)C2CC2)CC1 (stereo partly drawn)	-20.2	0.0	18.4µM*	-9.5	-0.2%	16.4µM*
COc1ccc(-c2cc(=O)oc3cc(OCC(=O)NCCCn4ccnc4)ccc23)cc1	0.0	55.3	20.6µM*	-4.8	-9.6%	?
SMILES	D3 ag	D3 antag	TDP1 cell CPT	IL-1B inflam inh	ClpP mod	DT40 TDP1 no CPT
Cc1cccc2sc(NC(=O)c3cc(S(=O)(=O)N(C)C)ccc3N3CCCC3)nc12	-11.9	-12.8	?	-124.1*	nt	18.4µM*
O=C1[C@H]2[C@@H](c3ccccc3)N[C@]3(CCCN(Cc4ccc(F)cc4)C3=O)[C@H]2C(=O)N1Cc1ccccc1	-5.0	0.0	?	-22.6	1.4%	16.4µM*
O=S(=O)(CCNC1CC1)NC1CCCCC1	-14.1	-6.6	-10.7%	21.7	-3.7%	-16.1%
CC(C)CNS(=O)(=O)c1ccc(CCC(=O)N2CCN(Cc3ccc4c(c3)OCO4)CC2)cc1	0.9	142.7	13µM*	?	-4.8%	18.4µM*
Cc1ccc(-n2ncc3c(N4CCN(Cc5ccccc5)CC4)ncnc32)cc1Cl	5.9	nt	8.2µM*	nt	-1.3%	9.2µM*
COc1ccc(C2/C=C\CN(S(=O)(=O)c3ccc(C)cc3)CC(=O)N2Cc2cccc(F)c2)cc1 (stereo not drawn)	-10.3	-10.9	14.6µM*	27.2	-3.0%	?
CCn1ncc([N+](=O)[O-])c1C(=O)Nc1ccc(C)c(C)c1	3.0	29.6	2.3%	-12.5	0.1%	-29.8%
O=C(N[C@H]1C/C=C\C[C@@H](CC(=O)N(CCO)Cc2ccccc2)C(=O)N2CCC[C@H]2COC1=O)OCC1c2ccccc2-c2ccccc21	-11.5	3.3	13µM*	32.6	-9.2%	18.4µM*
Clc1ccc(Cn2ncc3c(N4CCCCC4)ncnc32)c(Cl)c1	17.9	26.5	23.1µM*	-6.7	-1.3%	11.6µM*
CC(=O)c1ccc(NS(=O)(=O)c2ccc3c(c2)CCC(=O)N3)cc1	-2.0	0.0	-11.8%	7.4	-20.6%	2.7%
COc1ccc2c(-c3ccc(OCCN4CCCCC4)cc3)c(-c3ccccc3OC)sc2c1	-60.1	-23.3	-104.3%	-20.3	5.3%	14.6µM*
CSc1ccc(CN(C)C(=O)C23CC4CC(CC(Cl)(C4)C2)C3)cc1	1.3	-28.1	?	?	nt	?
COc1c(N)c2ccccc2[nH]c1=O	1.6	13.9	24.5%	23.1	31.6µM*	4.7%
Cc1ccc(S(=O)(=O)Nc2ccc3c(c2)C(=O)N([C@@H](C)CO)C[C@@H](C)[C@@H](CN(C)C(=O)NC2CCCCC2)OCCCC[C@H](C)O3)cc1	-3.5	-9.8	0.3%	-16.1	-4.4%	-16.5%
Cc1ccc2nc(N(CCN(C)C)C(=O)c3ccc4ccccc4c3)sc2c1	-13.2	-8.8	?	-22.6	-0.6%	?
CCOC(=O)[C@@H]1[C@H]2COc3ccccc3[C@H]2N2C(=O)N(c3cccc(Cl)c3)C(=O)[C@]12C	-10.9	13.0	?	-11.6	0.8%	-10.2%
